Measured values taken from PubChem BioAssay AID488969 (Vanderbilt High Throughput Screening Facility, 2010).
Over roughly 110,000 compounds, “z-score” has its median near -0.1; the highest 2% begin near 2. This excerpt belongs to a sample that is enriched for the highest values. Calls of active or inactive are those of the source.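 How the source made its calls: active means z-score in the third read window above 3 or below -3; inactive means the rest.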

The compounds below were run against Metabotropic glutamate receptor 8 (Rattus norvegicus) (UniProt P70579) (assay: mGluR8 Gi/Go-coupled signaling modulation – cell-based, rat, thallium flux, HTS, primary screen (AID 488969)). Conditions: HEK293 rat mGluR8, GIRK (G protein-gated inwardly rectifying potassium channel) thallium flux, FluoZin2; at 10 µM; stronger effect = higher value; submaximal glutamate (EC20) added with thallium.
Sequence of Metabotropic glutamate receptor 8 (Rattus norvegicus) (P70579 whole entry, looked up): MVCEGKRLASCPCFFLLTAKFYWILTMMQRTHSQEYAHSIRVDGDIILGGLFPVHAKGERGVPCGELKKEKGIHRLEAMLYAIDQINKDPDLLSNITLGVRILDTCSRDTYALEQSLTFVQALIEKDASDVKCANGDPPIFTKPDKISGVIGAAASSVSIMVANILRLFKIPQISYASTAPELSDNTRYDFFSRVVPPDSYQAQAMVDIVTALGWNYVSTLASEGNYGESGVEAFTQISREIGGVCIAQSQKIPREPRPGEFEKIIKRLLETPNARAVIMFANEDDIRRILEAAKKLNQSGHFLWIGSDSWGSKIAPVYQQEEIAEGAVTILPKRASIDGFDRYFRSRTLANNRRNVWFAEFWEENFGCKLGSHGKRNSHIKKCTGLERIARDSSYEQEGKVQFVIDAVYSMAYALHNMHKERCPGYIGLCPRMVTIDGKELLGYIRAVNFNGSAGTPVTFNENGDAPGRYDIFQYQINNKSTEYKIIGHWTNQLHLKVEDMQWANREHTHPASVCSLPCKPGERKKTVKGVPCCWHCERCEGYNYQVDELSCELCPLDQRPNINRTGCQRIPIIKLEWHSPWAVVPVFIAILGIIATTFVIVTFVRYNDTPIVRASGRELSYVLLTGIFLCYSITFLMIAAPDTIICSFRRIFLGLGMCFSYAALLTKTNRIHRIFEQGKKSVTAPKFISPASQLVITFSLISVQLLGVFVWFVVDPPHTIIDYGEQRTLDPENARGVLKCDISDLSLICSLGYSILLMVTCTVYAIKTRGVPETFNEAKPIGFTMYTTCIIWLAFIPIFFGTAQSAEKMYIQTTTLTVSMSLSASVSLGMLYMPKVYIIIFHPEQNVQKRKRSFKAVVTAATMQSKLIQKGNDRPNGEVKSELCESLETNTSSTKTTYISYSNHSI

SMILES	z-score
CC1CCCN(C(=O)C2CCCN(S(=O)(=O)c3cccc4nsnc34)C2)C1 (stereo unspecified)	0.195
O=C(OCc1ccc([N+](=O)[O-])cc1)C1CCN(S(=O)(=O)c2ccccc2)CC1	-0.136
CSc1nnc(CNC(=O)C23CC4CC(CC(C4)C2)C3)n1Cc1ccccc1	-0.331
CCc1cccc(CC)c1NC(=S)N1CCn2cccc2C1c1cccnc1 (stereo unspecified)	0.37
Fc1ccccc1/C=N/NC(=S)Nc1ccc(Cl)cc1Cl	3.47 (active)
Cc1cc(NC(=O)c2ccc3c(c2)C(=O)N(C2CCCCC2)C3=O)no1	0.19
Cn1c(C23CC4CC(CC(C4)C2)C3)n[nH]c1=S	0.216
CCC(C)NC(=O)CSc1nc2c(sc3ccccc32)c(=O)n1CCCN1CCOCC1 (stereo unspecified)	0.452
CCOc1ccc(C(=O)NCC(=O)OC2CCOC2=O)cc1OCC (stereo unspecified)	-0.823
Cc1c(C(=O)Nc2ccccc2)cn2c(nc3ccccc32)c1C#N	-0.348
CCc1cc(C(c2ccc(OC)c(OC)c2)N2CCOCC2)c(NC(=O)c2ccccc2)s1 (stereo unspecified)	-0.47
Cc1c(NC(=O)C(C)Sc2nnc(-c3ccccc3)o2)c(=O)n(-c2ccccc2)n1C (stereo unspecified)	-0.308
CC1Cc2cc(/C(O)=C3/C(=O)C(=O)N(CCCn4ccnc4)C3c3ccco3)ccc2O1 (stereo unspecified)	-0.193
CN1CCN(CCCNC(=O)c2ccc(CSCc3cccc(Cl)c3)o2)CC1	1.35
Cc1cccc(C)c1NC(=S)NNc1ncc(C(F)(F)F)cc1Cl	0.289
CCCCCCOC(=O)C(C#N)c1nc2ccccc2nc1N1CCN(C)CC1 (stereo unspecified)	2.73
Cc1ccc(-n2[nH]c(C)c(/C=N/n3c(C)nc4ccccc4c3=O)c2=O)cc1	0.177
CCOC(=O)CCCCC(=O)c1[nH]c(=O)[nH]c1CSCCO	0.565
CC(C)C(C)(C#N)NC(=O)CSc1nnc(-c2ccncc2)n1Cc1ccccc1 (stereo unspecified)	0.023
CC(=O)c1ccc(NC(=O)C2CCCN2S(=O)(=O)c2cccc3cccnc23)cc1 (stereo unspecified)	-0.24
CCOC(=O)c1c(C)n(C)c2ccc(OCC(O)CN(CC)CC)cc12 (stereo unspecified)	0.554
CCOC(=O)C1=C(C)C(c2ccccc2)NC(=S)N1 (stereo unspecified)	0.0117
C=CCc1ccccc1OCC(O)CN1CCN(c2ccccc2F)CC1 (stereo unspecified)	0.0351

SMILES	z-score
COc1cc(NC2=Nc3cccc4cccc2c34)cc(OC)c1OC	-0.385
CCCCSc1nc(O)c(Cc2ccccc2)c(=O)[nH]1	0.379
N#C/C(=C\c1cccs1)C(=O)NCc1cccnc1	-0.112
O=C(CN1C(=O)CCS(=O)(=O)c2ccccc21)Nc1cccc(F)c1	-0.608
CCn1c(-c2cc(-c3ccccc3OC)nc3ccccc23)n[nH]c1=S	0.152
CCOC(=O)c1cc(-c2ccccc2)sc1NC(=O)C(C)OC(=O)c1cccnc1OCC (stereo unspecified)	0.0703
Cc1ccc(/C=N/n2c(-c3cccs3)n[nH]c2=S)cc1	10 (active)
COc1cccc(C(=O)NCc2cn3ccsc3n2)c1	15.2 (active)
Cc1ccc(-c2n[nH]c(=S)n2/N=C/c2cccn2C)cc1	1.02
CC(C)CCNc1nc2c(cc1C#N)COC(C)(C)C2	-0.377
CC(C)OC(=O)c1cccnc1N1CCN(c2ccc(F)cc2)CC1	-0.216
COC(=O)COn1c(SC(C)C)nc2ccccc2c1=O	2.57
S=c1nc[nH]c2c1[nH]c1ccccc12	0.0879
CCC/C(O)=C1\C(=O)CC(c2ccccc2)CC1=NC (stereo unspecified)	-0.23
CN1CCN(S(=O)(=O)c2ccc(Br)s2)CC1	-0.0381
O=C(N[C@@H](Cc1ccccc1)c1nc2ccccc2[nH]1)c1cc([N+](=O)[O-])ccc1Cl	-0.361
Cc1ccc(C)c2[nH]c(=O)c(CN(CCN3CCCC3)C(=O)Nc3ccc(F)cc3)cc12	0.644
O=C(NNC(=O)c1ccc2c(c1)OCO2)NC12CC3CC(CC(C3)C1)C2	-0.287
CC(C)(C)n1nc2c(c1NC(=O)c1ccco1)CS(=O)C2 (stereo unspecified)	0.0777
Cc1cccc(N2C(=O)CS/C2=N\NC(=O)c2ccc(Br)cc2)c1C	1.16
Cc1cccc(C(=O)Nc2nc(C)c(C(=O)Nc3ccc4c(c3)CCC4)s2)c1	-0.0981
CCOC(=O)/C(C#N)=C/c1cc2ccccc2nc1Cl	-0.3
CCOc1ccc(N2C(=O)CC(SC(=NC)Nc3cccc(F)c3)C2=O)cc1 (stereo unspecified)	-0.588

SMILES	z-score
O=C(CCCCCn1c(=S)[nH]c2ccc(Br)cc2c1=O)NCC1CCCO1 (stereo unspecified)	1.92
Cc1cc(C)n(-c2nc3nonc3nc2-n2nc(C)cc2C)n1	0.084
CC(C)CCNC1=CC(=O)CC(c2ccccc2)C1 (stereo unspecified)	2.1
Cc1ccc(OCC(O)CN2C(=O)NC(C)(C)C2=O)cc1 (stereo unspecified)	-0.38
Cc1cc(=O)oc2cc(OCC(=O)Nc3cccc(S(=O)(=O)N(C)C)c3)ccc12	-0.0464
C=CCNC(=O)NC(=S)c1ccccc1	3.72 (active)
COCCNC(=O)CN(C(=O)CCC(=O)Nc1cc(C)on1)c1cccc(C)c1C	-0.171
COc1cc2c(=O)n(Cc3ccccc3)c(=O)n(CC(=O)NCCc3ccccc3)c2cc1OC	-0.669
Cn1c(=O)cc(SCC(=O)NCCC2=CCCCC2)c2ccc(Cl)cc21	-0.0516
C=CCn1c(Cc2csc(N)n2)nnc1SCC(=O)Nc1ccc(C(=O)OCC)cc1	-2.2
CCOC(=O)c1cccc(NC(=O)/C(=C\c2ccccc2)NC(=O)c2ccccc2Cl)c1	-0.208
Cc1sc2ncnc(SCc3ccco3)c2c1C	3.43 (active)
COc1ccc(CSc2cccc3cccnc23)cc1[N+](=O)[O-]	0.224
Cc1ccc(OC(=O)CCc2c(C)nc3ncnn3c2C)cc1	-0.382
COCCCNC(=O)c1ccc2c(=O)n(CC3CCCO3)c(=S)[nH]c2c1 (stereo unspecified)	0.247
Cc1sc2ncnc(N3CCOCC3)c2c1C	-0.134
CCCc1nn(C)c2c(=O)[nH]c(-c3ccccc3OCC)nc12	-0.237
CNC(=O)C1CC(=O)N(c2ccc(C)cc2)C1 (stereo unspecified)	0.338
Cc1ccccc1S(=O)(=O)c1c(C)cc(C)n(C(C)C)c1=O	-0.131
CCCOc1ccc(C(=O)N2CCN(c3ccc(N)cc3Cl)CC2)cc1	-0.235
Cc1ccc2nsnc2c1S(=O)(=O)Nc1cccc2nsnc12	14.7 (active)
C/C(=N\Nc1ccc([N+](=O)[O-])cc1[N+](=O)[O-])c1ccc(-n2nncc2C(C)(C)C)cc1	-2.37
O=c1c2cc(Cl)ccc2[nH]c(=S)n1Cc1cccs1	4.2 (active)

SMILES	z-score
CCCn1c(SCC(=O)/C(C#N)=C(\C)N)n[nH]c1=O	-0.649
CCc1ccc(N/C(SC)=C(/C#N)C(N)=O)cc1	0.119
c1ccc2cc(CN3CCOCC3)ccc2c1	0.71
Cc1[nH]n(-c2ccc([N+](=O)[O-])cc2)c(=O)c1C=NCCc1c(C)[nH]c2ccccc12	-0.0759
COc1cc(NC(=O)c2ccc3c(c2)OCO3)c2ncccc2c1	-0.168
CCCN1C(=O)/C(=C/c2ccc(N3CCCC3)c(C)c2)NC1=S	11 (active)
Cc1cc(C)nc(NC(=O)c2ccc(C)c([N+](=O)[O-])c2)n1	-0.0674
Cc1ccc(-c2cc(-c3ccccc3)[nH]c(=S)c2C#N)cc1	3.09 (active)
CCNc1ccc(S(=O)(=O)N(C)C)cc1NCC(=O)Nc1ccc(Br)cc1F	-0.257
Cc1ccc(C2CC(=O)c3cnc(NC(=O)c4ccco4)nc3C2)cc1 (stereo unspecified)	-0.398
CCS(=O)(=O)n1nc(-c2ccccc2)nc1NCc1ccco1	2.2
O=C(O)CCN1C(=O)/C(=C\c2ccc(-c3nc4ccccc4s3)o2)SC1=S	2.49
COc1ccc2occ(C(C)=O)c2c1	-1.2
COC(=O)Nc1ccc(OC)c(OC)c1	0.503
CC(=O)Nc1cccc(C(=O)/C=C/c2ccc(/C=C/C(=O)c3cccc(NC(C)=O)c3)cc2)c1	0.033
Cc1cccc(C)c1OCC(O)CN1CCC(CN2C(=O)c3cccc4cccc(c34)C2=O)CC1 (stereo unspecified)	2.99
COC(=O)c1sc(NC(=S)NC(=O)c2ccccc2Cl)nc1C	5.46 (active)
Cc1cccc(NC(=S)NC(=O)c2cc(-c3ccccc3)nc3ccccc23)c1	5.14 (active)
O=C(CSc1ccccc1)NCCSCc1ccccc1	-0.635
CC(=O)N(c1nc(CCl)cs1)c1c(C)cc(C)cc1C	1.43
NC(=O)NC(=O)CSc1nc(C2CCCCC2)n(-c2ccccc2)n1	-0.264
COc1ccc(NC(=O)c2ocnc2C)cc1OC	-0.369
Cc1ccc(C(=O)Nc2ccc(S(=O)(=O)NCc3ccco3)cc2)cc1	0.0377

SMILES	z-score
CCOC(=O)c1ccc(NC(=O)CSc2nnc(-c3cccs3)n2C)cc1	-0.387
Nn1c(SCC(=O)N2CCN(S(=O)(=O)c3ccc(Cl)cc3)CC2)nnc1-c1cccs1	-0.22
S=C1NC(c2ccccc2)=NCN1c1ccc(Cl)cc1	3.19 (active)
CCn1c(-c2cccc(Br)c2)n[nH]c1=S	2.35
Cc1ccc(/C=C2/CCc3c([nH]c4ccccc34)C2=O)cc1	0.107
Cc1cc(O)c2c(-c3ccccc3)cc(=O)oc2c1	2.16
O=[N+]([O-])c1cc(/C=N/N2CCN(c3ccccc3)CC2)ccc1Cl	2.02
FC(F)(F)c1cccc(NC(=S)Nc2ccc(Cl)cc2Cl)c1	1.29
COc1cccc(N(C(=O)Cn2nnc(-c3ccc(C)o3)n2)C(C(=O)NC(C)(C)C)c2cccs2)c1 (stereo unspecified)	0.439
O=C(Cc1cccs1)NCc1cccnc1	0.742
CCOC(=O)c1ccc(NC(=O)C2=C(C)Nc3nc(CCCO)nn3C2c2cccc(C)c2)cc1 (stereo unspecified)	0.0656
COC(=O)c1ccc2c(=O)n(CC3CCCO3)c(=S)[nH]c2c1 (stereo unspecified)	7.72 (active)
CCN(CC)S(=O)(=O)c1ccc(NC(=O)c2ccc(NS(C)(=O)=O)cc2)cc1	1.67
N#C/C(=C\c1ccccc1)C(=O)Nc1cc(S(=O)(=O)N2CCOCC2)ccc1N1CCCC1	-0.0157
Cc1cc(NC(=O)c2cnc3ccccn3c2=O)no1	-0.108
CCOc1ccccc1Nc1nnc(Cc2ccccc2Cl)c(=O)[nH]1	12.8 (active)
S=C(Nc1ccc(Cl)cc1)N1CCCCC1	-0.262
N#CNC(=Nc1cccc(F)c1)SCc1cccc(F)c1	-0.141
O=C(CSc1nc(C2CC2)nc2ccccc12)NCc1ccc2c(c1)OCO2	-0.21
